Assay results reported in PubChem BioAssay AID431 (Sanford-Burnham Center for Chemical Genomics, 2006).
About 1,100 (1.7%) of roughly 63,000 compounds were called active.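 The calls were made as follows: active = compounds whose percent cytotoxicity in the single-dose primary screen, scaled between solvent and toxic-drug controls, exceeds 50; inactive = the rest.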 Shown is part of a subset that was picked to be rich in actives. Entries with a potency or affinity are not part of this list.

Experiment: viability loss of HPDE-C7K cells – cell-based, fluorescence, HTS, primary screen (AID 431);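 also: 0% = DMSO solvent wells and 100% = doxorubicin-treated wells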
Conditions: HPDE-C7K KRASV12 cells, Alamar Blue viability, 48 h; at 10 µM; hits give high values

Structure (SMILES)	cytotoxicity
COCCNC(=O)c1c(N)n(-c2cccc(C)c2)c2nc3ccccc3nc12	26.4% (inactive)
CCN(CC)CCNC(=O)c1c(C)oc2cc(Br)c(OC)cc12	15.1% (inactive)
O=C(Nc1ccc(S(=O)(=O)N2CCOCC2)cc1)c1ccc(Br)o1	-9.2% (inactive)
CCOC(=O)N1CCN(C(=O)c2ccc3c(c2)sc2nc(-c4ccc(OC)cc4)cn23)CC1	19% (inactive)
C/C(=N\O)C(=O)C(CN1CCCCC1)CN1CCCCC1	-6.8% (inactive)
Cn1c(NCC(O)c2ccccc2)nc2c1c(=O)n(Cc1ccc(Cl)c(Cl)c1)c(=O)n2C (stereo not drawn)	64.7% (active)
O=C(NC1CCCCC1)C1CCCN1C(=O)NCc1ccccc1 (stereo not drawn)	11.8% (inactive)
COc1ccc(COC(=O)c2ccc(N3CCCC3=O)cc2)cc1F	0.9% (inactive)
Cc1nnc(SCC(=O)Nc2ncc(Cc3ccc(F)cc3)s2)n1N	-4.8% (inactive)
O=C(Nc1ccncc1)c1ccc2c(c1)OCCO2	-6.9% (inactive)
Cc1ccc(-n2nnnc2SCC(=O)Nc2c(C)n(C)n(-c3ccccc3)c2=O)cc1	-3.4% (inactive)
COc1ccccc1C1CC(=O)Nc2cc3c(cc21)OCCO3 (stereo not drawn)	63.8% (active)
CCOC(=O)c1ccc(N2C(=O)CC(NC3CCN(C(=O)c4ccc(F)cc4)CC3)C2=O)cc1 (stereo not drawn)	-19.3% (inactive)
CC(C)Oc1ccccc1C1CC(=O)Nc2cc3c(cc21)OCCO3 (stereo not drawn)	45.7% (inactive)
COc1cccc(NC2=NC3(CCCCC3)N=C(N)N2)c1	-1.1% (inactive)
O=C(Nc1ccc(Nc2ccccc2)cc1)c1ccc(Br)o1	93% (active)
N#CC(C(=O)NC1CCCCC1)c1nc2ccccc2nc1N1CCCCC1 (stereo not drawn)	-0.2% (inactive)
Cc1c(C(=O)O)[nH]c2c1C(=O)CC(c1ccccc1)C2 (stereo not drawn)	-8.9% (inactive)
CCOC(=O)CSc1nc2cc(OC)ccc2cc1C#N	12.3% (inactive)
N#Cc1nc(Cc2ccccc2)oc1NCc1cccnc1	-11.2% (inactive)
COc1ccc(-c2csc(N3CCOCC3)n2)cc1OC	2.9% (inactive)
CC1CCN(c2nc(-c3ccc(F)cc3)cc(C(F)(F)F)n2)CC1	-19.1% (inactive)
CC(C)Oc1ccc2c(=O)c(-c3ccccc3)coc2c1	53.7% (active)
O=C1CCCc2nc(N3CCN(c4ccccc4)CC3)ncc21	20.9% (inactive)
CN(C)c1ccc(-c2nn3c(-c4ccncc4)nnc3s2)cc1	-7.6% (inactive)

Structure (SMILES)	cytotoxicity
CCc1ncc(C(O)c2cccc(OC)c2OC)n1C (stereo not drawn)	6.9% (inactive)
Cc1ccc(/C=c2\sc3nc(-c4ccccc4Br)nn3c2=O)o1	8.5% (inactive)
Nc1nnnn1/N=C/C=C/c1ccccc1	-19.8% (inactive)
Cc1cccc(Nc2nc(-c3ccccn3)cs2)n1	10.2% (inactive)
COc1ccc(C(=O)n2c(-c3ccco3)nc3ccccc32)cc1	58.3% (active)
O=C(COC(=O)c1cccc(S(=O)(=O)N2CCc3ccccc32)c1)NC1CCS(=O)(=O)C1 (stereo not drawn)	23.6% (inactive)
O=C(CSc1nn(-c2ccccc2)c(=S)s1)Nn1cnnc1	-11.8% (inactive)
N#CC1=C(N)C(C#N)(C#N)[C@H](c2ccoc2)[C@H]2CN(Cc3ccccc3)CC=C12	81.4% (active)
CCSc1nc2c(c(=O)n(C)c(=O)n2C)n1Cc1ccc(Cl)cc1	1.1% (inactive)
CC1(C)CC(=O)C2=C(C1)NC(SCC(=O)Nc1ccccc1)=C(C#N)C21CCCCC1	-9.5% (inactive)
CCn1c(SCC(=O)Nc2nc(-c3ccccc3)cs2)nnc1-c1ccccc1O	55.5% (active)
COc1ccc(OC)c(-c2cc(C(=O)N3CCCc4ccccc43)no2)c1	-6.9% (inactive)
CCCNC(=O)c1ccccc1NS(=O)(=O)c1ccc2c(c1)OCCO2	28.6% (inactive)
c1ccc2nc3c(nc2c1)sc1nc2ccccc2n13	-4% (inactive)
Cc1nn(C(C)(C)C)c(OC(=O)c2cccs2)c1S(=O)(=O)c1ccccc1	64% (active)
CCCC(=O)N1CCN(c2ccc(C(=O)c3ccc(OC)c(Br)c3)cc2F)CC1	62.5% (active)
COc1ccc(-c2coc3c(CN4CCCCC4)c(O)c(CN4CCCCC4)c(O)c3c2=O)cc1	54.7% (active)
CCOc1ccc(-c2c(C#N)c(N)nc3c2c(=O)n(C)c(=O)n3C)cc1OC	-3.8% (inactive)
C=CCOc1ccc(/C(O)=C2\C(=O)C(=O)N(CCOC)C2c2cccnc2)cc1 (stereo not drawn)	-14% (inactive)
N#CC(C(=O)NC1CCCCC1)c1nc2ccccc2nc1N1CCOCC1 (stereo not drawn)	13.7% (inactive)
Clc1ccc2nc(N3CCCCC3)sc2c1	-11.1% (inactive)
CCOc1ccc(OCC)c(NC(=O)CN2CCN(c3cccc(C)c3C)CC2)c1	-0.1% (inactive)
O=C(Nc1nnc(-c2cccs2)o1)c1cccc(F)c1	21.9% (inactive)
CCCCOC(=O)Cn1c(=O)oc2ccc(C)cc21	5.8% (inactive)
CC(C)(C)OC(=O)N[C@@H](Cc1ccccc1)c1nnc(S(=O)(=O)Cc2cccc(F)c2)o1	-21.9% (inactive)

Structure (SMILES)	cytotoxicity
CCOc1ccccc1NC(=O)CN(c1ccc(C)cc1)S(=O)(=O)c1c(C)noc1C	-7.2% (inactive)
CC1CC(C)CN(S(=O)(=O)c2ccc3c(c2)oc(=O)n3CC(=O)N2CCOCC2)C1 (stereo not drawn)	2.5% (inactive)
Cc1ccc(Cl)cc1N1CCN(C(CC(C)C)c2nnnn2CC2CCCO2)CC1 (stereo not drawn)	39.6% (inactive)
Cc1cc(C)cc(NC(=O)c2nnn(Cc3cc(C)ccc3C)c2N)c1	54.9% (active)
CCOc1ccc(Cl)cc1S(=O)(=O)n1nnc2ccccc21	4.6% (inactive)
c1ccc(N2CCN(c3nnnn3-c3ccccc3)CC2)cc1	-3.6% (inactive)
COc1ccc(NC(=O)N2CCCCC2)cc1	-3.1% (inactive)
COc1cc2c(C(=O)N3CCN(Cc4ccc5c(c4)OCO5)CC3)cn(C)c(=O)c2cc1OC	-9% (inactive)
CCOC(=O)c1c(NC(=O)c2cccs2)sc(C)c1CC	2.4% (inactive)
CCCSc1nnc(NC(=O)Nc2ccccc2)s1	-9.2% (inactive)
Cc1occc1-c1nc(-c2ccncc2)no1	-13.6% (inactive)
CC1CCCCN1S(=O)(=O)c1ccc(NC(=O)c2cccc(-n3cnnn3)c2)cc1 (stereo not drawn)	20.3% (inactive)
COc1ccc(NC(=O)N(CCCN(C)C)Cc2cc3cc(OC)ccc3[nH]c2=O)cc1	-3% (inactive)
Cc1sc(NC(=O)CSc2nnnn2C2CCCC2)c(C#N)c1C	-6.4% (inactive)
Cc1oc(C)c2c(=O)ccc3c(c12)OC(N)=C(C#N)C3c1ccccc1 (stereo not drawn)	-7.8% (inactive)
COc1ccc(CCNC(=O)c2nonc2N)cc1OC	0.1% (inactive)
O=C(NCc1ccccc1)N1CCC(c2nc3ccccc3[nH]2)CC1	-0.6% (inactive)
CC(=O)N1CC=C2C(C#N)=C(N)C(C#N)(C#N)[C@H](c3ccoc3)[C@H]2C1	13.2% (inactive)
CN(C)c1ccc(CN2CCCC(O)C2)cc1 (stereo not drawn)	4.1% (inactive)
Nc1nc(-c2ccc3c(c2)OCCO3)cs1	-0.3% (inactive)
CCN(CC)CCNc1nc2c(c(=O)[nH]c(=O)n2C)n1CC(O)COc1ccc(Cl)cc1Cl (stereo not drawn)	10.6% (inactive)
COc1cc(C2Nc3cccc4cccc(c34)N2)cc(OC)c1O	41.5% (inactive)
c1ccc2c(c1)C(=NCC1CCCO1)NC2=NCC1CCCO1 (stereo not drawn)	8.3% (inactive)
CC1(C)Cc2c(c(N3CCOCC3)nc3snc(Br)c23)CO1	-11% (inactive)
CCC(c1nnnn1Cc1ccco1)N(CCc1ccccc1)Cc1cc2ccc(OC)cc2[nH]c1=O (stereo not drawn)	50.4% (active)

Structure (SMILES)	cytotoxicity
Cc1occc1C(=O)Nc1cc(C(F)(F)F)ccc1Cl	-12.7% (inactive)
FC(F)(F)c1cccc(N2CCN(Cc3cccnc3)CC2)c1	21.8% (inactive)
COc1ccc2cc(CN(Cc3ccco3)C(c3nnnn3C3CCCCC3)C(C)C)c(=O)[nH]c2c1 (stereo not drawn)	1.3% (inactive)
CC(=O)C1=C(C)NC(SCC(=O)c2ccc(Cl)cc2)=C(C#N)C1c1ccco1 (stereo not drawn)	50.5% (active)
CCCc1[nH]nc2c1C(c1ccncc1)C(C#N)=C(N)O2 (stereo not drawn)	-1.2% (inactive)
Cc1cc(C)n(S(=O)(=O)c2cccc(Cl)c2Cl)n1	-9.2% (inactive)
CCOC(=O)c1ccccc1NC(=O)c1cccs1	-12.9% (inactive)
CCn1c(=O)cc(OCC(=O)N2CCN(C(=O)c3ccco3)CC2)c2ccccc21	-0.6% (inactive)
CCc1nnc(NC=C2C(=O)OC(C)(C)OC2=O)s1	-7.7% (inactive)
COc1ccc(-c2noc(COc3ccc4ccccc4c3Br)n2)cc1OC	58% (active)
O=S(=O)(c1cccc2cccnc12)n1cnc2ccccc21	6.3% (inactive)
C/C(Cl)=C/Cn1c(NCCN(C)C)nc2c1c(=O)n(C)c(=O)n2C	10.3% (inactive)
CCOC(=O)C1=C(C)OC(N)=C(C#N)C1c1ccc(OC)c(C)c1OC (stereo not drawn)	2.9% (inactive)
Cc1nc2ccccc2n1-c1ccccc1	-12.4% (inactive)
COCCNC(=O)c1ccccc1-c1ccccc1C(=O)O	7.4% (inactive)
COc1ccc(CCNC(=O)CN2CCN(c3cccc(Cl)c3)CC2)cc1OC	8.7% (inactive)
CCC1CCCCN1CCNC(=O)C1CCN(S(=O)(=O)c2c(C)noc2C)CC1 (stereo not drawn)	-6.9% (inactive)
N#Cc1nc(COc2ccc(F)cc2)oc1NCCN1CCOCC1	-2.9% (inactive)
Cc1cccc(N2CCN(C(=O)C3CCCN(S(=O)(=O)c4cccc5cccnc45)C3)CC2)c1C (stereo not drawn)	24.5% (inactive)
Cc1ccc2nc(-c3ccccn3)oc2c1	9.5% (inactive)
COC(=O)c1cc(NC(=O)C2CC=CCC2C(=O)O)cc(C(=O)OC)c1 (stereo not drawn)	-9.5% (inactive)
C/C=C(/C(=C/C)c1ccc(O)cc1)c1ccc(O)cc1	111% (active)
Cc1nc(N2CCN(C(=O)c3ccco3)CC2)c2c3c(sc2n1)CCC3	2.2% (inactive)
